# Measurements: the supplement of paper PMC6411743
# ± gives the standard deviation of the averaged measurements. Of roughly 6,500 targets only a part is listed; those with the largest changes were picked by preference.
# Compound: Nc1ncnc2c1ncn2[C@@H]1O[C@H](COP(=O)(O)OP(=O)(O)OP(=O)(O)O)[C@@H](O)[C@H]1O [adenosine triphosphate]
# Experiment: NP40-soluble protein abundance relative to vehicle (solubility fold change) (ratio); higher = more soluble protein in presence of ATP
# How it was run: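 Across three independent experiments, values are fold changes against the detergent-processed vehicle for each replicate, based on vsn-normalised intensities. The samples were Jurkat crude lysate treated with eight concentrations (0.1 to 10 mM) for 10 min at room temperature and then 3 min at 37 °C. Lysate was solubilised with 0.8% NP40 and benzonase, ultracentrifuged, and the supernatant analysed by TMT-labelled LC-MS/MS.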
# UniProt Q9NYP7, sequence (Q9NYP7 whole entry): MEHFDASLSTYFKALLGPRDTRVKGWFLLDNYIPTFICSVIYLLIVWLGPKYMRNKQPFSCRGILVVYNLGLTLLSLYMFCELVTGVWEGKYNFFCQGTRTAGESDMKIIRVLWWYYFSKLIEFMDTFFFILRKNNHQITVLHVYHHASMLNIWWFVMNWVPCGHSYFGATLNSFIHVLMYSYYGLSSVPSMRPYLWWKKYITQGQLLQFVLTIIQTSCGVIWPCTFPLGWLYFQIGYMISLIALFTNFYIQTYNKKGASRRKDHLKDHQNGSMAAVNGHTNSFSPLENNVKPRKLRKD
# UniProt Q96AD5, sequence (Q96AD5 whole entry): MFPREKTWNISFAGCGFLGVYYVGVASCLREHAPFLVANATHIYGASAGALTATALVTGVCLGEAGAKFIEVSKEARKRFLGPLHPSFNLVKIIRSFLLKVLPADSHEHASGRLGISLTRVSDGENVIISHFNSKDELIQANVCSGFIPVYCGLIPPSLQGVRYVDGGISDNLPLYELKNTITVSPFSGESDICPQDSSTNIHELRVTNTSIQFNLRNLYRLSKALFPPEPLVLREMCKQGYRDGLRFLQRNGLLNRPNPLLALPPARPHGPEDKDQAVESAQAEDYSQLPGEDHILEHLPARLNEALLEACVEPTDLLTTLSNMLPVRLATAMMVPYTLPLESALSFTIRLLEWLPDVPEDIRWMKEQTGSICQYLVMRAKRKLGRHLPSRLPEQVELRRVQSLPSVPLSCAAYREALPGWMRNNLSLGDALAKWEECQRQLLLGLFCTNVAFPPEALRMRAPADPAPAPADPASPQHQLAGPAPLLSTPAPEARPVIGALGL
# UniProt Q96IX5, sequence (Q96IX5 whole entry): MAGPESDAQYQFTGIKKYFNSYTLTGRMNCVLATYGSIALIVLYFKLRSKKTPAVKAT
# UniProt Q96AT9, sequence (Q96AT9 whole entry): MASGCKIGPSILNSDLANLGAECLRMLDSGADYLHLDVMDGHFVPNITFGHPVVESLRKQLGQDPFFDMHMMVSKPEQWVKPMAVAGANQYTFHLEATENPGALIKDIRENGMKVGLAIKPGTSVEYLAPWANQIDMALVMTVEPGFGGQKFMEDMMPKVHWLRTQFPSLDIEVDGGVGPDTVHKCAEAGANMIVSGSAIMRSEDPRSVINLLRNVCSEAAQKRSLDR
# UniProt Q92508, sequence (Q92508 whole entry): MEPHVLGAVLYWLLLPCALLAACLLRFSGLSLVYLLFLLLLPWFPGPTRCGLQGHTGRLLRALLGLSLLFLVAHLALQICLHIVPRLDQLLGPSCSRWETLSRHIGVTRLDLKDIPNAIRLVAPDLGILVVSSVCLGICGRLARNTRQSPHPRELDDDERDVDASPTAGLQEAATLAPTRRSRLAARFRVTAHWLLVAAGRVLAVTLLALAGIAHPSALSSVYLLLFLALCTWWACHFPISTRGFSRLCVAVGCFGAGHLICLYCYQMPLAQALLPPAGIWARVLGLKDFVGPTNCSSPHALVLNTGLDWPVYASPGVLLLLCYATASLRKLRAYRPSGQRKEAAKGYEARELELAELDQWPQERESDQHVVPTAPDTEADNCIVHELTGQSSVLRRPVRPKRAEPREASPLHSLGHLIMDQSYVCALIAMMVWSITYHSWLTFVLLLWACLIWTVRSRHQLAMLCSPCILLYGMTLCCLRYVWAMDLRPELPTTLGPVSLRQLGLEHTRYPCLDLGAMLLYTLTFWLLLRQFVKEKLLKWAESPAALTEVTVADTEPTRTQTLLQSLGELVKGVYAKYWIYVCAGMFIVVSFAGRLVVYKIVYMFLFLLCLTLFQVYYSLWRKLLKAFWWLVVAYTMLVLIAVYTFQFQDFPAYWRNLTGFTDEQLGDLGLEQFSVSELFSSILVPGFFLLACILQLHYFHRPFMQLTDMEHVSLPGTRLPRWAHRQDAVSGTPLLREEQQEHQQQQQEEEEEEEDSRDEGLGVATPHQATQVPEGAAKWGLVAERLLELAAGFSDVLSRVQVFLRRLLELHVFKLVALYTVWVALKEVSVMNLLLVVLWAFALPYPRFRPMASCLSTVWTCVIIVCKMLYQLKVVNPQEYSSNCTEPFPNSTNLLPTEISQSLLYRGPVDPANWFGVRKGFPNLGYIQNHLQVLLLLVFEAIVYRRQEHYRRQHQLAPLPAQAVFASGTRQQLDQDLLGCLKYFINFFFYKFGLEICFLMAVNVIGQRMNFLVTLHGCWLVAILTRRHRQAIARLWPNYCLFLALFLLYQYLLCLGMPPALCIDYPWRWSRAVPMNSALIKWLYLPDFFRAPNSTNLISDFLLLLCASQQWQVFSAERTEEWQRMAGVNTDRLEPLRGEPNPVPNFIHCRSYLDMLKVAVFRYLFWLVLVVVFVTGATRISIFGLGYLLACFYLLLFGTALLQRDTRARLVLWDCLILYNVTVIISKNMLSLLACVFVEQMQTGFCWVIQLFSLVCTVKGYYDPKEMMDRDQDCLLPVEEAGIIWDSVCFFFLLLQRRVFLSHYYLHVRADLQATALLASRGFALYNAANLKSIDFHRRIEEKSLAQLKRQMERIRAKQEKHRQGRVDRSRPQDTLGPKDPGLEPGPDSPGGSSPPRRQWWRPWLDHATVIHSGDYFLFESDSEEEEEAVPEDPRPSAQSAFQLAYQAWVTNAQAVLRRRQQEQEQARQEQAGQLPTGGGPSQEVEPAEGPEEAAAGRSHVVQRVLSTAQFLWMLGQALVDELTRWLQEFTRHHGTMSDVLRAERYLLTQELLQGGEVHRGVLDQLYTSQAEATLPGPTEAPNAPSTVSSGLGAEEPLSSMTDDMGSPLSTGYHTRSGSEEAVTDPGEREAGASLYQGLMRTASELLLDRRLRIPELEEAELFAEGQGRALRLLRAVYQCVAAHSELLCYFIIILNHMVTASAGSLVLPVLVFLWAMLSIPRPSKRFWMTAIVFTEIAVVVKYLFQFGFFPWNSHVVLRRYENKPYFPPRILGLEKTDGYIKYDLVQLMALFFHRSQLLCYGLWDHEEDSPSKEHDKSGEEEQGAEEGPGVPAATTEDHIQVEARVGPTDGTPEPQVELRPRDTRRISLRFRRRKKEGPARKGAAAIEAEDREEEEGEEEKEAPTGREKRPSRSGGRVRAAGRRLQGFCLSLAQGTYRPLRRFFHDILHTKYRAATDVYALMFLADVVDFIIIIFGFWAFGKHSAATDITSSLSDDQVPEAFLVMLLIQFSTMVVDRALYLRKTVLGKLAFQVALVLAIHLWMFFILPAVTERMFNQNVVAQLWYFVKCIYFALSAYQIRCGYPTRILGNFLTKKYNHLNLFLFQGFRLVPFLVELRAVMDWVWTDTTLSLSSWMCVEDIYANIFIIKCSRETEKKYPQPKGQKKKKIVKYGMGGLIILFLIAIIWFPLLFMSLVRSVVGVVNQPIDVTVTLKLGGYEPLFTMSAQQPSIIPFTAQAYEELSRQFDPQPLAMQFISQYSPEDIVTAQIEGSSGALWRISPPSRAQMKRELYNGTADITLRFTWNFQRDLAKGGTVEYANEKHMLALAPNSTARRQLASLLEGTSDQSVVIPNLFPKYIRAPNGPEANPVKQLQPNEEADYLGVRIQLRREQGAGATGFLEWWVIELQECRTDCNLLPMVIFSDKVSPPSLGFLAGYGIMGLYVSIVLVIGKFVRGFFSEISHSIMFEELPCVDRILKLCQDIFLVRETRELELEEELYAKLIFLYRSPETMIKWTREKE
# UniProt Q9NWZ3, sequence (Q9NWZ3 whole entry): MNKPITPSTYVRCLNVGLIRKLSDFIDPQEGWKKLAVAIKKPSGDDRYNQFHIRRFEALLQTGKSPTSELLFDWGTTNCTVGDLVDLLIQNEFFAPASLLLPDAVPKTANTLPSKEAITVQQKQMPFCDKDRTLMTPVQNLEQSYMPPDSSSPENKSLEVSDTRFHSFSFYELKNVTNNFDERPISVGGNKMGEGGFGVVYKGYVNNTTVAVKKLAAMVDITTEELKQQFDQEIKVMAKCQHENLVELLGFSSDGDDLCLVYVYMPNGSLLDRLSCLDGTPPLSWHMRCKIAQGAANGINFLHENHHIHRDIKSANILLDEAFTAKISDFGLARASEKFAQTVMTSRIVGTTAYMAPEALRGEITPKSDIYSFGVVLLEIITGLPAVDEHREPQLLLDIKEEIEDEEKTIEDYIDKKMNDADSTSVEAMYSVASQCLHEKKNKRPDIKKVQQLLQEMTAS
# UniProt Q9UBK8, sequence (Q9UBK8 whole entry): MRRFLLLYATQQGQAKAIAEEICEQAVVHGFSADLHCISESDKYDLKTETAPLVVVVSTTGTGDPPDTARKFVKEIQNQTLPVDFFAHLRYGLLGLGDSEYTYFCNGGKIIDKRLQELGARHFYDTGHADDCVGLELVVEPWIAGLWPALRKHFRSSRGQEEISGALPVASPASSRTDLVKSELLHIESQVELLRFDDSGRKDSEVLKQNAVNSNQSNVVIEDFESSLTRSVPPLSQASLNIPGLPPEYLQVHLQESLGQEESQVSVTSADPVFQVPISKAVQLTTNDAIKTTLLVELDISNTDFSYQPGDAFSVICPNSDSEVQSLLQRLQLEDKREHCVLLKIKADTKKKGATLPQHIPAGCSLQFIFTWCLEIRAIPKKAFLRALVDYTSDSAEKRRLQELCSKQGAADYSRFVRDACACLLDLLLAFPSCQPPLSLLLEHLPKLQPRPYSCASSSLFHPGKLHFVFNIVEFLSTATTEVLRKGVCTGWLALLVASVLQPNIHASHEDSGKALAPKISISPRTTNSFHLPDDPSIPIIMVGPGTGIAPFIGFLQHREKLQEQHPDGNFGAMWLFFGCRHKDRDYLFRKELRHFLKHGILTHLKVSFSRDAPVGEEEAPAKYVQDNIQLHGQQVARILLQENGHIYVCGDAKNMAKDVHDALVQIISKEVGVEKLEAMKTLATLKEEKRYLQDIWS
# UniProt Q99653, sequence (Q99653 whole entry): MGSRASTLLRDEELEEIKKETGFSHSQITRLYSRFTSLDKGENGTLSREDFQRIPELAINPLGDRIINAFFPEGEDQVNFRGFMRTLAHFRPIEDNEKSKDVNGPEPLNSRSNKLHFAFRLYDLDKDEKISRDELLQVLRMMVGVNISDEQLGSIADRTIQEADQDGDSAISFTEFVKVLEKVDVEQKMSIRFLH
Target,NP40-soluble protein abundance (concentration: 1mM),NP40-soluble protein abundance (concentration: 2mM),NP40-soluble protein abundance (concentration: 4mM),NP40-soluble protein abundance (concentration: 6mM),NP40-soluble protein abundance (concentration: 8mM),NP40-soluble protein abundance (concentration: 10mM)
ATG4C (UniProt Q96DT6),1.036 ± 0.003,1.05 ± 0.081,1.04 ± 0.041,0.992 ± 0.12,1.05 ± 0.087,1 ± 0.092
UniProt Q96IX5,0.875 ± 0.049,0.935 ± 0.11,0.936 ± 0.16,0.976 ± 0.15,0.909 ± 0.16,0.99 ± 0.14
PAFAH2 (UniProt Q99487),1 ± 0.098,1.01 ± 0.074,0.978 ± 0.053,1 ± 0.27,0.992 ± 0.05,1.02 ± 0.064
UniProt Q9NY12|Q9NY12-2,1.11 ± 0.061,1.18 ± 0.084,1.29 ± 0.067,1.41 ± 0.16,1.72 ± 0.15,1.93 ± 0.32
UniProt Q96EZ8|Q96EZ8-2|Q96EZ8-3,1.08 ± 0.04,1.06 ± 0.053,1.08 ± 0.013,1.09 ± 0.093,1.14 ± 0.038,1.18 ± 0.044
DNAJC9 (UniProt Q8WXX5),1.04 ± 0.024,1.13 ± 0.012,1.34 ± 0.04,1.55 ± 0.057,1.73 ± 0.12,1.76 ± 0.1
UniProt Q969M3|Q969M3-3,0.981 ± 0.16,0.97 ± 0.19,0.974 ± 0.22,0.987 ± 0.24,0.961 ± 0.19,0.996 ± 0.19
UniProt Q96HN2-2|Q96HN2,0.919 ± 0.042,0.934 ± 0.051,0.898 ± 0.025,0.939 ± 0.052,0.911 ± 0.017,0.934 ± 0.01
UniProt Q9NZC7|Q9NZC7-2,1.028 ± 0.01,1.04 ± 0.073,1.04 ± 0.1,1.08 ± 0.13,1.06 ± 0.073,1.2 ± 0.29
UniProt Q9UBS0,1.1 ± 0.063,1.11 ± 0.082,1.12 ± 0.088,1.05 ± 0.053,1.15 ± 0.14,1.09 ± 0.11
DHRS4 (UniProt Q9BTZ2),0.9895 ± 0.0086,0.987 ± 0.019,0.989 ± 0.043,0.956 ± 0.028,0.968 ± 0.035,0.988 ± 0.018
UniProt Q9H6W3,1.2 ± 0.019,1.25 ± 0.029,1.31 ± 0.063,1.46 ± 0.1,1.54 ± 0.11,1.73 ± 0.093
PNPLA2 (UniProt Q96AD5),1.04 ± 0.047,1 ± 0.069,1.02 ± 0.064,0.927 ± 0.12,0.994 ± 0.062,1.06 ± 0.1
UniProt Q9NUQ7|D6RA67,1.09 ± 0.15,1.07 ± 0.13,1.05 ± 0.093,0.95 ± 0.18,1.08 ± 0.072,1.02 ± 0.091
UniProt Q9UG63|Q9UG63-2,1.09 ± 0.033,1.15 ± 0.039,1.42 ± 0.019,1.67 ± 0.095,2.16 ± 0.093,2.59 ± 0.25
UniProt Q99653,0.961 ± 0.041,0.989 ± 0.011,0.983 ± 0.029,0.965 ± 0.054,0.961 ± 0.059,0.931 ± 0.037
PECR (UniProt Q9BY49),0.965 ± 0.093,0.966 ± 0.037,0.994 ± 0.073,0.984 ± 0.076,1.02 ± 0.053,1.05 ± 0.033
COG8 (UniProt Q96MW5),0.938 ± 0.057,0.917 ± 0.029,0.937 ± 0.048,0.898 ± 0.068,0.902 ± 0.06,0.975 ± 0.054
UniProt Q92833|Q92833-2,1.33 ± 0.27,1.32 ± 0.34,1.48 ± 0.51,1.49 ± 0.48,1.59 ± 0.63,1.76 ± 0.69
QTRT1 (UniProt Q9BXR0),1.01 ± 0.12,0.995 ± 0.091,1.02 ± 0.049,0.925 ± 0.14,0.994 ± 0.049,0.985 ± 0.051

Target,NP40-soluble protein abundance (concentration: 1mM),NP40-soluble protein abundance (concentration: 2mM),NP40-soluble protein abundance (concentration: 4mM),NP40-soluble protein abundance (concentration: 6mM),NP40-soluble protein abundance (concentration: 8mM),NP40-soluble protein abundance (concentration: 10mM)
UniProt Q9NUL5,0.948 ± 0.041,0.972 ± 0.048,0.921 ± 0.029,0.921 ± 0.057,0.908 ± 0.025,0.924 ± 0.035
MECR (UniProt Q9BV79),0.969 ± 0.013,0.959 ± 0.056,0.964 ± 0.037,0.957 ± 0.054,0.94 ± 0.013,0.92 ± 0.012
MRPL38 (UniProt Q96DV4),1.04 ± 0.035,0.869 ± 0.076,0.87 ± 0.08,0.925 ± 0.3,0.86 ± 0.15,0.839 ± 0.15
PIEZO1 (UniProt Q92508),1.1 ± 0.12,1.09 ± 0.13,1.14 ± 0.24,1.14 ± 0.12,1.09 ± 0.12,1.09 ± 0.012
ITPKC (UniProt Q96DU7),0.986 ± 0.048,0.971 ± 0.041,1.0284 ± 0.00016,0.857 ± 0.11,0.886 ± 0.026,0.883 ± 0.019
PUS7 (UniProt Q96PZ0),0.969 ± 0.059,0.974 ± 0.057,0.967 ± 0.034,0.941 ± 0.076,0.963 ± 0.03,0.968 ± 0.036
TMEM109 (UniProt Q9BVC6),0.943 ± 0.051,0.962 ± 0.066,0.999 ± 0.082,0.915 ± 0.03,0.955 ± 0.046,0.91 ± 0.074
MRPS31 (UniProt Q92665),0.994 ± 0.058,0.93 ± 0.066,0.871 ± 0.062,0.923 ± 0.14,0.865 ± 0.088,0.857 ± 0.073
UniProt Q92804|Q92804-2,1.05 ± 0.14,1.07 ± 0.15,1.24 ± 0.2,1.5 ± 0.29,1.59 ± 0.21,2.05 ± 0.3
RABEP2 (UniProt Q9H5N1),0.967 ± 0.062,0.941 ± 0.036,0.929 ± 0.035,0.956 ± 0.046,0.905 ± 0.011,0.901 ± 0.039
UniProt Q9NVI7-2,1.54 ± 0.05,1.64 ± 0.086,1.8 ± 0.086,1.89 ± 0.29,2.2 ± 0.2,2.35 ± 0.26
UniProt Q9HC36,1.11 ± 0.06,1.29 ± 0.068,1.57 ± 0.13,1.8 ± 0.21,2.03 ± 0.2,2.37 ± 0.32
RPRD1B (UniProt Q9NQG5),0.969 ± 0.12,0.943 ± 0.039,0.971 ± 0.049,0.993 ± 0.089,1.02 ± 0.034,0.854 ± 0.15
UniProt Q9UBK8|Q9UBK8-2,0.946 ± 0.042,1.01 ± 0.066,0.941 ± 0.058,0.97 ± 0.068,0.973 ± 0.028,0.978 ± 0.08
DDX21 (UniProt Q9NR30),1.29 ± 0.046,1.42 ± 0.042,1.65 ± 0.098,2.04 ± 0.17,2.53 ± 0.21,3.17 ± 0.13
UniProt Q96AQ6|Q96AQ6-2,0.939 ± 0.053,0.927 ± 0.024,0.924 ± 0.028,0.953 ± 0.017,0.895 ± 0.01,0.9264 ± 0.0053
UniProt Q9BSW2-2,0.967 ± 0.041,1.01 ± 0.034,1.02 ± 0.02,1.01 ± 0.018,0.972 ± 0.0098,0.988 ± 0.04
UniProt Q96GM8|Q96GM8-2,1.06 ± 0.095,1.22 ± 0.14,1.35 ± 0.12,1.38 ± 0.12,1.53 ± 0.13,1.82 ± 0.32
UniProt Q9UBF8-2,0.962 ± 0.044,0.961 ± 0.065,0.9581 ± 0.0056,0.938 ± 0.011,0.9049 ± 0.007,0.928 ± 0.026
UniProt Q8WYP5|Q8WYP5-2|Q8WYP5-3,1.13 ± 0.037,1.16 ± 0.048,1.28 ± 0.079,1.38 ± 0.096,1.42 ± 0.12,1.53 ± 0.13

Target,NP40-soluble protein abundance (concentration: 1mM),NP40-soluble protein abundance (concentration: 2mM),NP40-soluble protein abundance (concentration: 4mM),NP40-soluble protein abundance (concentration: 6mM),NP40-soluble protein abundance (concentration: 8mM),NP40-soluble protein abundance (concentration: 10mM)
UniProt Q96CN4|Q96CN4-2,0.985 ± 0.035,1.02 ± 0.061,1.13 ± 0.21,1.1 ± 0.084,1 ± 0.034,1.05 ± 0.059
ZNF512B (UniProt Q96KM6),1.01 ± 0.04,1.05 ± 0.02,1.07 ± 0.024,1.12 ± 0.044,1.08 ± 0.03,1.08 ± 0.043
UniProt Q9NYP7|Q9NYP7-2,1.07 ± 0.19,1.05 ± 0.12,1.05 ± 0.14,0.94 ± 0.15,1.09 ± 0.17,1.01 ± 0.056
UniProt Q9NVR5,0.965 ± 0.028,0.98 ± 0.039,1 ± 0.047,1.04 ± 0.065,1.01 ± 0.12,0.967 ± 0.044
UniProt Q9BRQ0|Q5T171,0.931 ± 0.11,0.887 ± 0.18,0.898 ± 0.15,0.944 ± 0.19,0.865 ± 0.15,0.909 ± 0.29
RDH14 (UniProt Q9HBH5),0.997 ± 0.049,1.01 ± 0.0098,1.03 ± 0.043,0.998 ± 0.056,1.05 ± 0.037,1.01 ± 0.035
ATP13A1 (UniProt Q9HD20),1.01 ± 0.1,1 ± 0.06,1.01 ± 0.064,0.951 ± 0.086,1 ± 0.041,0.978 ± 0.03
UniProt Q9NUL3-3|Q9NUL3-8|A0A0A0MTD1|E7EPX0|E7EVJ4|F8VPI7|A0A0A0MTC5|E9PH62|Q9NUL3|Q9NUL3-2,0.971 ± 0.048,1.11 ± 0.13,1.02 ± 0.057,1.11 ± 0.15,1.16 ± 0.099,1.3 ± 0.11
NCOA5 (UniProt Q9HCD5),1.09 ± 0.031,1.22 ± 0.056,1.49 ± 0.062,1.85 ± 0.12,2.23 ± 0.12,2.76 ± 0.14
ARGLU1 (UniProt Q9NWB6),1.72 ± 0.14,1.86 ± 0.18,2.03 ± 0.26,2.27 ± 0.22,2.33 ± 0.28,2.44 ± 0.27
UniProt Q9GZP9|I3L1T3,0.935 ± 0.091,0.903 ± 0.083,0.946 ± 0.13,0.887 ± 0.12,0.944 ± 0.068,0.916 ± 0.11
UniProt Q96AT9|Q96AT9-2,1.06 ± 0.092,1.07 ± 0.047,1.06 ± 0.075,1.05 ± 0.073,0.991 ± 0.064,0.993 ± 0.048
IRAK4 (UniProt Q9NWZ3),1.02 ± 0.042,1.03 ± 0.045,1.01 ± 0.051,0.985 ± 0.057,0.996 ± 0.043,0.988 ± 0.047
UniProt Q96N16|Q96N16-2,1.17 ± 0.24,1.27 ± 0.16,1.28 ± 0.24,1.37 ± 0.19,1.27 ± 0.23,1.36 ± 0.17
UniProt Q9BTX1|Q9BTX1-2|Q9BTX1-5|Q9BTX1-6,1.01 ± 0.076,1.01 ± 0.071,1.03 ± 0.1,0.996 ± 0.13,1.06 ± 0.044,1.08 ± 0.084
TM9SF3 (UniProt Q9HD45),1.04 ± 0.12,1.03 ± 0.1,1.01 ± 0.079,0.946 ± 0.12,1.05 ± 0.099,1.01 ± 0.097
PXDN (UniProt Q92626),1.06 ± 0.1,1.03 ± 0.067,1.09 ± 0.06,1.05 ± 0.049,1.04 ± 0.074,1.06 ± 0.1
UniProt Q9BTE6|Q9BTE6-3,0.947 ± 0.046,0.965 ± 0.018,0.932 ± 0.015,0.964 ± 0.067,0.928 ± 0.036,0.958 ± 0.025
UniProt Q96GN5|Q96GN5-4|Q96GN5-2,1.09 ± 0.19,1.16 ± 0.23,1.23 ± 0.36,1.29 ± 0.35,1.34 ± 0.41,1.42 ± 0.57
UniProt Q9BXK5|Q9BXK5-4,0.958 ± 0.041,0.97 ± 0.011,0.957 ± 0.028,0.988 ± 0.021,0.926 ± 0.031,0.916 ± 0.052
